A selection: hits, their analogues and other compounds. The true share with any hit is near 6.4%.
Gal4-VP16 FLuc: Gal4-VP16 reporter inhibition counter-screen | Drosophila S2 Gal4-VP16 UAS-luciferase, luminescence, 20 h | hit rate 3.5% among 310,000 | Potency, µM (titrated, usually from 53.6 µM), for the others: top-dose activity, negative = inhibition, most hits filed as inhibitors | AID 2546;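 note: Gal4-VP16 expression switched on by copper sulfate through the metallothionein promoter; nearly all actives have a fitted effect of over 50% in size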
RORg inh: blocks mouse ROR gamma transcriptional activity | hit rate 5.4% among 310,000 | Potency, µM (titrated, usually from 53.6 µM), for inactives: top-dose activity change, negative = inhibition, actives largely listed as inhibitors | Drosophila S2 Gal4-RORgamma UAS-luciferase reporter, 20 h | AID 2551 | P51450; note: nearly all actives have a fitted effect of over 60% in size
Target sequence (P51450 whole entry, looked up, the tested form may be a part): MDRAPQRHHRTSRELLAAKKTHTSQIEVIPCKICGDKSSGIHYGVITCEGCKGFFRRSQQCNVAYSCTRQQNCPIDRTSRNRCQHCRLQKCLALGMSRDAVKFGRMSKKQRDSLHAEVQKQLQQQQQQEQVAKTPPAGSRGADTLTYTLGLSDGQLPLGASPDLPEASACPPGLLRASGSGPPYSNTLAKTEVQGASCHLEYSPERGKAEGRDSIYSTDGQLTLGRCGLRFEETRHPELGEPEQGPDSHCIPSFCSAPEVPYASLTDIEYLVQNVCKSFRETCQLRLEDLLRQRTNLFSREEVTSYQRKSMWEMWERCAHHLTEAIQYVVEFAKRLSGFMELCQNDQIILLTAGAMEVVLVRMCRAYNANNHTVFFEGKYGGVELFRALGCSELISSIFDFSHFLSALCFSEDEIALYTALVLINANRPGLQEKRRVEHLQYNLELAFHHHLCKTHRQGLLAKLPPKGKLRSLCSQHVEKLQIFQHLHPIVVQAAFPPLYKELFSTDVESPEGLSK
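Compounds are pin-transferred onto Drosophila Schneider cells expressing a copper-inducible Gal4–ROR gamma transactivation domain fusion. After 1 hr, copper sulfate is added to 700 uM final; luciferase is read 20 hr later.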
Luc counter: blocks Kinase-Glo luciferase, a counter-screen artifact. Kinase-Glo luciferase, ATP luminescence, 8 min. AID 1379. Q27757. Potency, µM (titrated, usually from 38.3 µM), for inactives: at the top dose activity change, negative = inhibition, actives largely listed as inhibitors. hit rate 0.28% among 200,000; note: nearly all actives have a fitted effect of over 60% in size
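Compounds were added to a substrate mix at pH 7.2 (50 mM imidazole, 10 uM ATP, within the enzyme's linear range), followed by Kinase-Glo detection reagent; luminescence was measured after 8 minutes at ambient temperature.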
Numbers without * were called inactive; ? = inconclusive; · = no result shown; [ ] = another dose, or the depositor's remark. Calls come from the whole dose curve; as a rule, active = well fitted curve in the direction sought with a large enough effect; inconclusive = small, poorly fitted or top-dose-only effect, or another doubt; inactive = no such curve, though single readings can be large; an effect the other way counts as inactive or inconclusive. % is set by controls: 0 for no effect and ±100 for the full control effect; potency is the fitted concentration of half-maximal effect.

SMILES | Gal4-VP16 FLuc | RORg inh | Luc counter
CCn1c(-c2cc3ccccc3cc2O)n[nH]c1=S | ? | 11.2µM* | -1.3%
Cn1c(-c2sccc2OCc2ccccc2)n[nH]c1=S | -7.7% | 29.5% | 6.5%
O=C(COC(=O)Cc1c(Cl)cccc1Cl)NCC1CCCO1 (stereo not given) | 1.1% | ? | 6.2%
C/C(=C\C(=S)Nc1ccccc1)Nc1ccccc1 | ? | 10µM* | -1.9%
COc1ccc(/C=N/Nc2ncc(Br)cn2)c(OC)c1 | -1.1% | 1.4% | 1.3%
Cc1nn(CC(=O)NCc2ccc(C(=O)O)cc2)c(C)c1[N+](=O)[O-] | 0.5% | 11.5% | 2.0%
CCOc1ccccc1NC(=S)N1CCN(c2nc(-c3cccc(OC)c3)cs2)CC1 | 7.94µM* | 3.98µM* | 1.8%
CC(=O)N1CCN(c2ccc(NC(=S)NC(=O)c3ccccc3)cc2)CC1 | -10.5% | -17.4% | -0.8%
CCc1ccc2[nH]c(C)c(CN3CCCCCC3)c(=O)c2c1 | 5.8% | 8.9% | ·
COc1cc(C(=O)Nc2ccc(-c3nc4cc(C)ccc4o3)c(O)c2)cc(OC)c1OC | -21.9% | 3.55µM* | -2.5%
CS(=O)(=O)N(CC(=O)Nc1ccccc1C(=O)N1CCCC1)c1ccc2c(c1)OCO2 | -10.1%[10 µM] | -6.0% | 1.9%
Cc1ccn(CC(=O)N2CCCC(N3CCN(Cc4ccc5c(c4)OCO5)CC3)C2)n1 (stereo not given) | -2.4% | -6.0% | ·
CC1(C)COCN1S(=O)(=O)c1ccc(C(=O)Nc2nnc(-c3ccc(Cl)s3)o2)cc1 | 0.126µM* | 0.112µM* | 4.6%
c1ccc(Nc2nc(N3CCCCC3)nc(N3CCCCC3)n2)cc1 | 5.9% | -18.6% | 1.1%
Oc1ccc(/C=N/Nc2cccc(Cl)n2)c(O)c1 | 1.4% | -33.6% | ·
Cc1[nH]c2ccccc2c1-c1csc(NC(=O)CSCCO)n1 | 0.7% | 40.7% | -2.1%
Cc1cc(=O)[nH]c(NCc2ccc(Cl)cc2)n1 | 6.0% | 14.4% | ·
Cc1c(Br)c([N+](=O)[O-])nn1CC(=O)Nc1cccc2nonc12 | 1.7% | -3.5% | -1.6%
COCCN1C(=O)C(=O)/C(=C(/O)c2ccc(S(=O)(=O)N3CCCCC3)cc2)C1c1ccc(OC)cc1 (stereo not given) | -13.7% | 10.0% | ·
COc1cccc(CS(=O)(=O)c2nnnn2CC(C)C)c1 | 0.3% | -17.0% | -2.1%
CC1C=CCC2C(=O)N(c3cccc(C(=O)NCc4ccccc4)c3)C(=O)C12 (stereo not given) | -15.1% | 44.9% | ·
CC(=O)c1cccc(N/C=C\C(=O)c2ccc(C)cc2)c1 | 8.91µM* | 2.24µM* | -4.5%
COc1ccc2nc(NC(=O)C3COc4ccccc4O3)sc2c1 (stereo not given) | -50.7% | ? | 1.3%
CC1C(=O)C(C)(C)C(=O)OC1c1ccc([N+](=O)[O-])cc1 (stereo not given) | 25.0% | 1.4% | ·
CCCn1c(C2CCCN2c2nc(-c3ccc(C)cc3)cs2)nc2ccccc21 (stereo not given) | ? | 3.55µM* | ·
SMILES | Gal4-VP16 FLuc | RORg inh | Luc counter
CC(C)ON(CC(=O)NO)S(=O)(=O)c1ccc(-c2ccccc2)cc1 | 1.5% | -1.4% | ·
Cc1ccsc1/C=N/NC(=S)NCCc1ccccc1 | 6.31µM* | 1µM* | 1.6%
COc1ccc(-n2ccnc2SCC(=O)NO)cc1 | -11.1% | -16.2% | -0.2%
C/C(=N\Nc1cc(N2CCCCC2)nc(C)n1)c1ccc(Br)cc1 | 6.31µM* | ? | ·
S=C(NCC1CCCO1)Nc1ccc(Cl)c(Cl)c1 (stereo not given) | ? | 3.55µM* | 0.3%
Cc1cc(C#N)c2ccccc2n1 | 7.0% | -9.7% | -1.7%
Cc1cc(C(=O)c2ccccc2)nc2ccccc12 | 10.4% | 26.7% | -7.4%
CCN1C(=O)[C@H]2[C@H]3[C@H](O)[C@H](O)C/C(=N/OCC(C)C)[C@@H]3CC[C@@H]2C1=O | -7.5%[10 µM] | 10.2%[10 µM] | ·
Cc1ccccc1OCCCCN1CCCCC1 | -2.0% | -25.6% | ·
Cc1ccccc1N=C/C=C1\N(C)c2ccccc2C1(C)C | 12.6µM* | ? | -2.3%
c1ccc(-c2ccc(-c3nccc4ccccc34)[nH]2)cc1 | 10µM* | 5.01µM* | ·
CC(C)c1ccc(S(=O)(=O)/N=C2/C=C(Sc3ncn[nH]3)C(=O)c3ccccc32)cc1 | -5.1% | ? | -8.1%
C[C@@H](c1ccccc1)N1C(=O)[C@H]2[C@@H]3[C@H](O)C=CC(=O)[C@H]3CC[C@H]2C1=O | -12.5%[10 µM] | ? | ·
CC[C@H]1C(c2cccc(Cl)c2)=NN(c2ccccc2)[C@@H]1CO | 31.6µM* | ? | -2.0%[39.9 µM]
CCOc1c(Cl)cc(CNCc2ccccn2)cc1OC | 2.6% | -15.2% | -0.6%
O=C(CSc1nnc2ccccn12)c1ccc2c(c1)OCCO2 | ? | 12.6µM* | -10.6%
CCN(CC)S(=O)(=O)c1ccc(C(=O)Nc2ncn(Cc3ccccc3)n2)cc1 | -3.2% | -41.9% | -2.0%
Fc1ccccc1OCCCCCN1CCCC1 | 11.6% | 18.0% | 2.0%
COc1ccc(C(=O)N/N=C/c2cc(Br)ccc2O)cc1OC | 4.47µM* | 3.16µM* | ·
O=C(N/N=C/c1c(O)ccc2ccccc12)c1[nH]ncc1Br | 4.47µM* | 2.51µM* | 2.2%
CCNC(=S)Nc1ccccc1-c1ccccc1 | 11.2µM* | 8.91µM* | -4.1%
